Screens (PubChem BioAssay)
This is a sample that favours compounds with a hit; in the whole collection about 0.4% have one here.
Rac1 act GTP bind: alters GTP binding to activated mutant human Rac1; P63000; GST-Rac1 activated beads, fluorescent GTP binding, flow cytometry; actives lie on both sides; 100% means binding = to untreated wells; percent activity (GTP binding), % at 10 µM; 0.11% of 190,000 active;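 active means GTP binding at least 20 percentage points away from the 100% baseline, in either direction, so actives lie on both sides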
Rab7 wt GTP bind: alters GTP binding to wildtype dog Rab7; GST-Rab7 beads, fluorescent GTP binding, flow cytometry; actives lie on both sides; untreated = 100%, excess cold GTP = 0%; GTP binding activity (percent of control), % at 10 µM; 0.055% of 190,000 active; AID 758;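 active means fluorescent GTP binding to Rab7 beads changed by at least 20 points from the 100% baseline, either direction, mostly lower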;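 further: median green fluorescence of bound Bodipy-FL-GTP per Rab7 bead population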
Rac1 wt GTP bind: modulators of human Rac1 wildtype GTP binding | P63000 | GST-Rac1 beads, fluorescent GTP binding, flow cytometry; actives lie on both sides; 0 = cold GTP competed, 100 = untreated | GTP binding activity (% of control), % at 10 µM | 0.27% of 190,000 active | AID 757;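 active means GTP binding activity at least 20 points away from the 100% control level, either lower or higher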
Cdc42 wt: changes GTP binding to wildtype human Cdc42; 0.2% of 190,000 active; P60953; GST-Cdc42 beads, Bodipy-GTP binding, flow cytometry; actives lie on both sides; percent activity (GTP binding), % at 10 µM;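 active means percent activity GTP binding at least 20 points away from the 100% baseline, either down as inhibitor or up as activator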;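 further: median bead fluorescence of bound Bodipy-FL-GTP at 100 nM; 0% = excess unlabeled GTP control and 100% = no compound control; below 100% means less GTP binding so inhibitor and above means activator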
Target sequence (P60953 whole entry, looked up): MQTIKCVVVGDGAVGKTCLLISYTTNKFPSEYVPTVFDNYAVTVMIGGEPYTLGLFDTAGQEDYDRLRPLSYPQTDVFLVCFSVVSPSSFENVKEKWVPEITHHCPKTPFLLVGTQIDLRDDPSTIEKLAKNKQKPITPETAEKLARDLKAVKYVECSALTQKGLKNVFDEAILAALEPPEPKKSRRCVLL
Rab2A wt mod: changes GTP binding to wildtype dog Rab2A, up or down | P61105 | GST-Rab2 wt beads, Bodipy-GTP binding, flow cytometry | GTP binding activity, % at 10 µM | 0.19% of 190,000 active;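 active means GTP binding activity at least 20 points away from 100%, either lowered or raised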;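 further: 0% = beads with excess unlabeled GTP and 100% = no-compound control corrected for plate trend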
HRas wt GTP: modulators of GTP binding to human HRas wildtype; GTP binding activity, % at 10 µM; GST-Ras wt beads, Bodipy-FL-GTP binding, flow cytometry; actives lie on both sides; 0.14% of 190,000 active; P01112; AID 759;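 active means GTP binding activity at least 20% away from the 100% baseline, either lowered as inhibitor or raised as activator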;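 further: 0% = unlabeled GTP competition control and 100% = no-compound control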
Target sequence (P01112 whole entry, looked up): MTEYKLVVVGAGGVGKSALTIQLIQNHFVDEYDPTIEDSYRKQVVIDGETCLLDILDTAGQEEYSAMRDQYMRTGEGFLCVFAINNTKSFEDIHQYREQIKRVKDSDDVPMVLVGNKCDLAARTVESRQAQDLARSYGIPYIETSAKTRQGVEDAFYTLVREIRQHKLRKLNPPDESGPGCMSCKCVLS
* marks the source's active call; other numbers are inactive results; ? = inconclusive; . = no result given; [ ] = another dose, or the depositor's remark.

SMILES | Rac1 act GTP bind | Rab7 wt GTP bind | Rac1 wt GTP bind | Cdc42 wt | Rab2A wt mod | HRas wt GTP
COc1ccc(OCc2ccc(C(=O)NN)cc2)cc1 | 100 | 102 | 112 | 103 | 103 | 103
Oc1ccc(C2=Nn3c(nnc3-c3ccco3)SC2)cc1O | 65* | 70* | 51* | 49* | 47* | 47*
CCOC(=O)COc1ccc(Br)cc1/C=C/c1[nH]c(=O)[nH]c(=O)c1[N+](=O)[O-] | 88 | 100 | 83 | 83 | 92 | 89
CCOc1cc(/C=N/Nc2nncc(-c3ccccc3)n2)ccc1O | 87 | 87 | 74* | 84 | 85 | 83
CC(=O)Nc1ccc(-c2ccc3nnc(C)n3n2)cc1 | 92 | 95 | 90 | 92 | 93 | 92
COC(=O)CS(=O)(=O)c1ccsc1C(=O)Nc1ccc(F)cc1 | 95 | 100 | 100 | 93 | 94 | 95
Oc1ccc(N=Cc2cc(Br)c(N3CCOCC3)o2)cc1 | 102 | 97 | 103 | 105 | 103 | 104
COC(=O)CSc1nc(C)cc(N2CCOCC2)n1 | 95 | 99 | 100 | 100 | 96 | 97
CCCCCCCCSc1nnc2[nH]c(=O)cc(N)n12 | . | . | . | 69* | . | 84
Oc1ccc(NC(=S)N=Nc2c(O)[nH]c3ccc(Br)cc23)cc1 | 90 | 92 | 79* | 79* | 79* | 80
Cc1c(Cl)cccc1NC(=S)NCC(c1cccnc1)N(C)C (stereo unspecified) | 92 | 93 | 89 | 93 | 95 | 94
C=CCSc1nc(N)c(C#N)c(-c2ccc(C)cc2)c1C#N | 86 | 94 | 78* | 78* | 87 | 85
Cc1ccc(/C=C/C(=O)c2ccccc(=O)c2O)cc1C | 74* | 87 | 82 | 78* | 81 | 84
Nc1c(S(=O)(=O)c2cccc(Cl)c2)c2nc3ccccc3nc2n1/N=C/c1ccc(O)c(O)c1 | 80 | ? | 79* | 63* | 76* | 63*
COc1cc2[nH]c(=S)nc(NC3CCCCCC3)c2cc1OC | 83 | 88 | 60* | 69* | 69* | 66*
Cc1cc(C)c(C#N)c(SCc2ccccc2)n1 | 98 | 96 | 104 | 100 | 101 | 99
Cc1ccc(NC(=O)C2=C(c3ccccc3)S(=O)(=O)CCS2(=O)=O)cc1 | 82 | 94 | 83 | 78* | 84 | 86
C/C(=N\Nc1ccc(S(N)(=O)=O)cc1[N+](=O)[O-])c1ccc2c(c1)OCO2 | 88 | 97 | 76* | 84 | 85 | 89
CC(=O)Nc1ccc(SCC(=O)N(C)C2CCS(=O)(=O)C2)cc1 (stereo unspecified) | 94 | 98 | 93 | 95 | 98 | 94
Cn1c(=O)c2cc(S(=O)(=O)NCCC(=O)NCc3ccccc3Cl)ccc2n(C)c1=O | 85 | 91 | 89 | 68* | 64* | 68*
Cc1ccc(N=Nc2c(N)[nH]n3c(=O)c4c(nc23)CCCC4)cc1 | 86 | 91 | 75* | 86 | 82 | 86
COc1cc2[nH]c(=S)nc(NCCc3ccc(C)cc3)c2cc1OC | 65* | 69* | 49* | 45* | 49* | 54*
Nc1[nH]n(-c2ccccc2)c(=O)c1N=Nc1ccc2c(c1)OCCO2 | 92 | 96 | 94 | 90 | 93 | 92
COc1ccc(-n2c(C)cc(C(=O)Cn3nc(C(=O)O)c4ccccc4c3=O)c2C)cc1 | 84 | 89 | 83 | 83 | 81 | 88
CC(=O)Nc1ccc(Nc2ccc3nonc3c2[N+](=O)[O-])cc1 | 95 | 94 | 98 | 95 | 93 | 95
SMILES | Rac1 act GTP bind | Rab7 wt GTP bind | Rac1 wt GTP bind | Cdc42 wt | Rab2A wt mod | HRas wt GTP
CCOc1ccc(CCNc2ccc3nnc(-c4ccccc4)n3n2)cc1OCC | 89 | 88 | 76* | 79* | 76* | 74*
CC(=O)Nc1ccc(S(=O)(=O)Nc2nc3ccccc3nc2-n2ccc(=NC(=O)c3ccc(F)cc3)cc2)cc1 | 94 | 103 | 99 | 92 | 95 | 99
COc1cccc(-c2cc(C(F)(F)F)c(C#N)c(=O)[nH]2)c1 | 77* | 85 | 80 | 81 | 78* | 83
CCOC(=O)c1c2c3c(c(Cl)ccc3[nH]c1=O)C(=O)c1ccccc1-2 | 65* | 88 | 45* | 41* | 44* | 44*
O=c1c2c(-c3ccccc3)csc2nc2c3ccccc3c(NCCN3CCOCC3)nn12 | 82 | 70* | 55* | 69* | 65* | 65*
CC(C)c1nc2sc3c(=O)[nH]c(=S)[nH]c3c2c2c1CCC2 | 96 | 101 | 98 | 100 | 93 | 97
NC(=S)N=Nc1c(O)[nH]c2ccc(F)cc12 | 89 | 85 | 76* | 84 | 74* | 76*
CCn1cc(C(=O)OCC(=O)NCc2ccccc2Cl)c(=O)c2ccc(C)nc21 | 94 | 87 | 92 | 95 | 94 | 90
CC(C)Oc1ccc(CCc2n[nH]c(=S)n2-c2ccccc2)cc1 | 93 | 103 | 94 | 92 | 97 | 97
Cc1nn(CCc2nn[nH]n2)c2nc(-c3ccc(C4CCCCC4)cc3)cc(C(F)(F)F)c12 | 78* | 84 | 79* | 77* | 81 | 82
COc1ccc(-c2[nH]ncc2CN(CCO)Cc2cccs2)c(F)c1 | 96 | 96 | 97 | 98 | 97 | 96
CCCc1cc(=O)[nH]c(SCc2ccccc2)n1 | 99 | 103 | 104 | 102 | 101 | 102
Cc1cc(C(=O)Cn2nc(C(=O)O)c3ccccc3c2=O)c(C)n1-c1ccc(OC(F)F)cc1 | 83 | 90 | 90 | 79* | 80 | 82
CC12CCC(C/C1=N/OC(=O)c1cccc([N+](=O)[O-])c1)C2(C)C (stereo unspecified) | 98 | 94 | 99 | 100 | 100 | 99
COc1ccc(CCNC(=O)CCCCCNc2nc(=S)[nH]c3ccccc23)cc1OC | 95 | 101 | 94 | 97 | 92 | 94
COC(=O)c1sccc1NC(=S)N1CCN(c2cc(C)ccc2C)CC1 | 98 | 95 | 103 | 100 | 98 | 100
COc1ccc2nc(-n3c(O)c(C4=c5ccccc5=NC4=O)[nH]c3=S)sc2c1 | 91 | 94 | 92 | 93 | 89 | 91
O=C(COc1cc(Cl)ccc1Cl)Nc1nnc(CC(=O)N2CCOCC2)s1 | 86 | 86 | 87 | 71* | 72* | 70*
CCC(C)(C)NC(=O)c1ccc2c(c1)N(CC(=O)OC)C(=O)C(C)(C)O2 | 101 | 100 | 120*[activator] | 107 | 103 | 103
Cc1nnc2ccc(-c3ccc(NC(=O)c4ccco4)cc3)nn12 | 88 | 87 | 75* | 86 | 84 | 85
COc1cccc(C2CC(c3cccs3)=NN2S(C)(=O)=O)c1 (stereo unspecified) | 92 | 97 | 95 | 96 | 95 | 96
C=CCn1c(O)c(N=NC(=O)c2ccccc2NS(=O)(=O)c2cccs2)c2ccccc21 | 88 | 88 | 92 | 94 | 85 | 88
